Data as given in paper PMC7862700, “An all-to-all approach to the identification of sequence-specific readers for epigenetic DNA modifications on cytosine”.

Key:
Assay in all cases: DAPPL (digital affinity profiling via proximity ligation, sequencing); 10 mM Tris-HCl pH 7.5, 50 mM NaCl, 1 mM DTT, 4% glycerol, room temperature, 30 min; GST-TFs on glutathione beads, 16-mer random dsDNA library, 0.1% formaldehyde crosslink after washing; high values mean tight binding
FLI1 = target: T1, FLI1 (Homo sapiens, UniProt Q01543 1-452); conditions: protein: recombinant; tags: N-terminal GST; dsDNA, one strand shown
T1 sequence: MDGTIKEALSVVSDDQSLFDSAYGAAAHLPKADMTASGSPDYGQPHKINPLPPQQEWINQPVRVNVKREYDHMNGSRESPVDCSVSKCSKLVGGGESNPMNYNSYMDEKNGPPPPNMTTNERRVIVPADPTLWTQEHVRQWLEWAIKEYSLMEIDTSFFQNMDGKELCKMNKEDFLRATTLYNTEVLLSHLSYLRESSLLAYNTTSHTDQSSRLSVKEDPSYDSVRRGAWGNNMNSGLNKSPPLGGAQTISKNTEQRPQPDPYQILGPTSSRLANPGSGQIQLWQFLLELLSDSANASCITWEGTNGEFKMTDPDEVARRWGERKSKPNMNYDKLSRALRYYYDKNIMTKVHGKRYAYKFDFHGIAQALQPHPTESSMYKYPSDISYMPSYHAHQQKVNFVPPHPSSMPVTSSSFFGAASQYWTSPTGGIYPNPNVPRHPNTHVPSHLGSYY
Summary of the method: (§1)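 Each value of binding signal is a hexamer's read frequency for a factor divided by the same hexamer's frequency in the tag-only sample. Barcoded, bead-captured GST fusions of human transcription factors made in yeast were pooled with that sample and incubated with 200 nmole of a random double-stranded 16-mer DNA library in Tris/NaCl/DTT/glycerol buffer at room temperature for 30 min. Washing, 0.1% formaldehyde crosslinking, proximity ligation, PCR and Illumina NextSeq500 sequencing followed.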

ELK1 = target: T2, ELK1 (Homo sapiens, UniProt P19419 1-428); conditions: protein: recombinant; tags: N-terminal GST; dsDNA, one strand shown
T2 sequence: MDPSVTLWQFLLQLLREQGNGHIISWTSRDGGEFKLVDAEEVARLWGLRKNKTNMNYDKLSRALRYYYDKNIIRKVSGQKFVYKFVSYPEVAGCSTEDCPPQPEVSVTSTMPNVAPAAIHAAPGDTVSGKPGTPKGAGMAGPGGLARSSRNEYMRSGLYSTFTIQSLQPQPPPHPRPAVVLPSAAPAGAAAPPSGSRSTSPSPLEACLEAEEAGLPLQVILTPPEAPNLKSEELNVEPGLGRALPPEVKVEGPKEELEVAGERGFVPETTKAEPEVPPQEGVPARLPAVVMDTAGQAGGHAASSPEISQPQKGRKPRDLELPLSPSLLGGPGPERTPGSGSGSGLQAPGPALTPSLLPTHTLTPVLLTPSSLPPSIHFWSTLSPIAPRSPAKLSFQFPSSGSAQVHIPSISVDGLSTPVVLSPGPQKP
Summary of the method: as §1

GABPA = target: T3, GABPA (Homo sapiens, UniProt Q06546 1-454); conditions: protein: recombinant; tags: N-terminal GST; dsDNA, one strand shown
T3 sequence: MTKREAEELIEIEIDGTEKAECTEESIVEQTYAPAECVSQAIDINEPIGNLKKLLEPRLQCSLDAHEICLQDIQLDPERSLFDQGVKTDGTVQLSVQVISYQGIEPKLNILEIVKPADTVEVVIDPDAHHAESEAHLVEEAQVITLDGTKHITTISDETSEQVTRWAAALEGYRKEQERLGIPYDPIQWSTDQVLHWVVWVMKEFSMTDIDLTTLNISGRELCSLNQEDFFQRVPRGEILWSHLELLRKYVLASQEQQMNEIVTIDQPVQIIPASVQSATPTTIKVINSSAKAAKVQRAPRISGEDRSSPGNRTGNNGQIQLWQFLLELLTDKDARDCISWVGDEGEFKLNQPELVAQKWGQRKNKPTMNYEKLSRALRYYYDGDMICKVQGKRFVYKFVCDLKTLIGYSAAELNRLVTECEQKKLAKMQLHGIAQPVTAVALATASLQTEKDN
Summary of the method: as §1

ERG = target: T4, ERG (Homo sapiens, UniProt P11308 1-479); conditions: protein: recombinant; tags: N-terminal GST; dsDNA, one strand shown
T4 sequence: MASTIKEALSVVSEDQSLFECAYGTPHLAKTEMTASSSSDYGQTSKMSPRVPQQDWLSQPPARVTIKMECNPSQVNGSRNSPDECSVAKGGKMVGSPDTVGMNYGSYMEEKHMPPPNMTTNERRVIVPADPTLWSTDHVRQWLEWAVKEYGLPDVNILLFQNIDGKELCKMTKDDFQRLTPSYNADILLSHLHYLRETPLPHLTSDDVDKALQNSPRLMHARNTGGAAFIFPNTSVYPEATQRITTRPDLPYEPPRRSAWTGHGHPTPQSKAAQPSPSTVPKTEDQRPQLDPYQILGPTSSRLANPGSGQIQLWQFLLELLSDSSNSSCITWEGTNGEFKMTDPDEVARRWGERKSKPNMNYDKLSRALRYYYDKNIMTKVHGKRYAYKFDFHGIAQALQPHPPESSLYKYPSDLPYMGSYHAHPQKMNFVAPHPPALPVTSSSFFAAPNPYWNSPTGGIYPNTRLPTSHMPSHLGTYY
Summary of the method: as §1

ELF1 = ELF1 (Homo sapiens, UniProt P32519 1-619); conditions: protein: recombinant; tags: N-terminal GST; dsDNA, one strand shown
Sequence of ELF1 (P32519 whole entry): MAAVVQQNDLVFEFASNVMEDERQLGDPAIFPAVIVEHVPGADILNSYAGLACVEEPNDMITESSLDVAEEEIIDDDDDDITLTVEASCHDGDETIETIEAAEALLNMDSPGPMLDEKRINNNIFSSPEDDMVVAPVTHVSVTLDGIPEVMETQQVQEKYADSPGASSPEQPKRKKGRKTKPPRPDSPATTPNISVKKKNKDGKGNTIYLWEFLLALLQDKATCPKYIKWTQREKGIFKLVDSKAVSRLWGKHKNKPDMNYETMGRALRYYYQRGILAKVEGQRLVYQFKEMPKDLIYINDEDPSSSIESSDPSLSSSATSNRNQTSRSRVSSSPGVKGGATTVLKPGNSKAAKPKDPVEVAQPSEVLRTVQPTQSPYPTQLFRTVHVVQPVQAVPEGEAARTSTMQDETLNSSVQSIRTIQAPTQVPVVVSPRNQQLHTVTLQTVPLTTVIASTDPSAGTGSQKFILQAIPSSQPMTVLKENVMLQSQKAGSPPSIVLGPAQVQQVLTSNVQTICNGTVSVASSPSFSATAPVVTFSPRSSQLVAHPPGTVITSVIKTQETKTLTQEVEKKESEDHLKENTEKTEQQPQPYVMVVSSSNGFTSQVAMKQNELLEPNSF
Summary of the method: as §1

EHF = target: T5, EHF (Homo sapiens, UniProt Q9NZC4 1-300); conditions: protein: recombinant; tags: N-terminal GST; dsDNA, one strand shown
T5 sequence: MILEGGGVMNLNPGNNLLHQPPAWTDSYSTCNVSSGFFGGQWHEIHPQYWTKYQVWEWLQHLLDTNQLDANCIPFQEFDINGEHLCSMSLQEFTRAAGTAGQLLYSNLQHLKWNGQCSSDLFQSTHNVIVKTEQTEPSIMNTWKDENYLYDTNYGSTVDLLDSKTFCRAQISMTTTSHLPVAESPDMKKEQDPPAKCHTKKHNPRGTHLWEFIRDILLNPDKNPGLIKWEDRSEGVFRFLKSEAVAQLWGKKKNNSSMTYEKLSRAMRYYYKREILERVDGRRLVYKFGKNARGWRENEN
Summary of the method: as §1

SPI1 = SPI1 (Homo sapiens, UniProt P17947 1-270); conditions: protein: recombinant; tags: N-terminal GST; dsDNA, one strand shown
Summary of the method: as §1

SPIB = SPIB (Homo sapiens, UniProt Q01892 1-262); conditions: protein: recombinant; tags: N-terminal GST; dsDNA, one strand shown
Sequence of SPIB (Q01892 whole entry): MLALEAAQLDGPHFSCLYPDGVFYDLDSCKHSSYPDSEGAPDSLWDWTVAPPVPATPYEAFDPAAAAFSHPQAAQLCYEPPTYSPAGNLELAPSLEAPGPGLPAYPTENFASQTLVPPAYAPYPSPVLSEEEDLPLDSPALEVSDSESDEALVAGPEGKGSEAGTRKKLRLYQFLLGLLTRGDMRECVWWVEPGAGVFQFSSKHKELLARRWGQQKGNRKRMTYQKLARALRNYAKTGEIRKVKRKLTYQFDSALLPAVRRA
Summary of the method: as §1

ELK3 = target: T6, ELK3 (Homo sapiens, UniProt P41970 1-407); conditions: protein: recombinant; tags: N-terminal GST; dsDNA, one strand shown
T6 sequence: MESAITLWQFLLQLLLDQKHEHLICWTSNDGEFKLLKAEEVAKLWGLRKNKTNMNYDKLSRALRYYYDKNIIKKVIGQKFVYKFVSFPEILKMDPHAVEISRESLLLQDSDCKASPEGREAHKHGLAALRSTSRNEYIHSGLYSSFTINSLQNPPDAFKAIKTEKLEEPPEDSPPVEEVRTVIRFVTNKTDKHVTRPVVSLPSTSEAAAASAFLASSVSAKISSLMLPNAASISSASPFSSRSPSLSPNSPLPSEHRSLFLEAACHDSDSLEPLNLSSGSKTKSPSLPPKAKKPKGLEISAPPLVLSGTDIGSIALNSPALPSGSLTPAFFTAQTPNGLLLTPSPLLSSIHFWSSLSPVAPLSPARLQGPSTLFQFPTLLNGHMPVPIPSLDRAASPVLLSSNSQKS
Summary of the method: as §1

FEV = target: T7, FEV (Homo sapiens, UniProt Q99581 1-238); conditions: protein: recombinant; tags: N-terminal GST; dsDNA, one strand shown
T7 sequence: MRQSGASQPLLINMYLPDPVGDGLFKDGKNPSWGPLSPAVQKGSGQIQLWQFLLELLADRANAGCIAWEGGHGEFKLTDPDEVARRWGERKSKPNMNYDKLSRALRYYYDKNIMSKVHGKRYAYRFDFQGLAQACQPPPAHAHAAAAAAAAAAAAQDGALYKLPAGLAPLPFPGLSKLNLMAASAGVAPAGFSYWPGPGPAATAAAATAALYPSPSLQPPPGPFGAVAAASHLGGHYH
Summary of the method: as §1

ETV5 = ETV5 (Homo sapiens, UniProt P41161 1-510); conditions: protein: recombinant; tags: N-terminal GST; dsDNA, one strand shown
Sequence of ETV5 (P41161 whole entry): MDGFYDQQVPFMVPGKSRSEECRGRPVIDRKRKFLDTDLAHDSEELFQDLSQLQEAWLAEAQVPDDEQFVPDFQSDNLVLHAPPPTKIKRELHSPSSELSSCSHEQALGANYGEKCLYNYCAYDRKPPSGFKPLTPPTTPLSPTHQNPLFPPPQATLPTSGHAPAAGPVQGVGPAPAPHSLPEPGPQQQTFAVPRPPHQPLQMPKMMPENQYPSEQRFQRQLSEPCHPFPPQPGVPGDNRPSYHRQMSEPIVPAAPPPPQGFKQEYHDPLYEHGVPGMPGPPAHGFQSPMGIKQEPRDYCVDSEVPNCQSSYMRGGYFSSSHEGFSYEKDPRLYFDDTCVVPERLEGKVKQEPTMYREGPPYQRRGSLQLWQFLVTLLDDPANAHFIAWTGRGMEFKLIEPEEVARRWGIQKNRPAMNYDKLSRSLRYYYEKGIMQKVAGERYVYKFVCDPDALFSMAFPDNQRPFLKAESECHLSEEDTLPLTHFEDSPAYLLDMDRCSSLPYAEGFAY
Summary of the method: as §1

HSF1 = HSF1 (Homo sapiens, UniProt Q00613 1-529); conditions: protein: recombinant; tags: N-terminal GST; chain copies: 3; dsDNA, one strand shown
Sequence of HSF1 (Q00613 whole entry): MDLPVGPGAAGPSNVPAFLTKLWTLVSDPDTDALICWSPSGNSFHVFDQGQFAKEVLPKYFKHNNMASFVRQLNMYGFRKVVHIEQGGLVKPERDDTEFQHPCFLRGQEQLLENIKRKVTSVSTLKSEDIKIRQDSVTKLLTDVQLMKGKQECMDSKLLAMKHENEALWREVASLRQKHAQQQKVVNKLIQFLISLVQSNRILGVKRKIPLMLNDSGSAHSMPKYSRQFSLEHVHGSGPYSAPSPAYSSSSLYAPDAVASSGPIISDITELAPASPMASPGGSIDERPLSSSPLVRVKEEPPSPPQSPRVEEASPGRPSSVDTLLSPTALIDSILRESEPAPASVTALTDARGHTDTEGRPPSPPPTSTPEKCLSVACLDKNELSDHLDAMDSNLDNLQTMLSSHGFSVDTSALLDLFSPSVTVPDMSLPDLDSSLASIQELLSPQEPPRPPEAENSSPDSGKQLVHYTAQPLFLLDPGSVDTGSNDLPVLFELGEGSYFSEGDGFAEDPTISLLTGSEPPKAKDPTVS
Summary of the method: as §1

SPIC = target: T8, SPIC (Homo sapiens, UniProt Q8N5J4 1-248); conditions: protein: recombinant; tags: N-terminal GST; dsDNA, one strand shown
T8 sequence: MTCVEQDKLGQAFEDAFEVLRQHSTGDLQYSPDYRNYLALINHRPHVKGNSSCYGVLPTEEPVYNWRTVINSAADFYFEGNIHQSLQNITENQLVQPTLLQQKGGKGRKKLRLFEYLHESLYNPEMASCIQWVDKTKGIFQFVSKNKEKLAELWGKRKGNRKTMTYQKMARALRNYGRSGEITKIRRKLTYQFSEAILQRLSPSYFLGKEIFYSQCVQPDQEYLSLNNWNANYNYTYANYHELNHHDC
Summary of the method: as §1

ELF4 = ELF4 (Homo sapiens, UniProt Q99607 1-663); conditions: protein: recombinant; tags: N-terminal GST; dsDNA, one strand shown
Sequence of ELF4 (Q99607 whole entry): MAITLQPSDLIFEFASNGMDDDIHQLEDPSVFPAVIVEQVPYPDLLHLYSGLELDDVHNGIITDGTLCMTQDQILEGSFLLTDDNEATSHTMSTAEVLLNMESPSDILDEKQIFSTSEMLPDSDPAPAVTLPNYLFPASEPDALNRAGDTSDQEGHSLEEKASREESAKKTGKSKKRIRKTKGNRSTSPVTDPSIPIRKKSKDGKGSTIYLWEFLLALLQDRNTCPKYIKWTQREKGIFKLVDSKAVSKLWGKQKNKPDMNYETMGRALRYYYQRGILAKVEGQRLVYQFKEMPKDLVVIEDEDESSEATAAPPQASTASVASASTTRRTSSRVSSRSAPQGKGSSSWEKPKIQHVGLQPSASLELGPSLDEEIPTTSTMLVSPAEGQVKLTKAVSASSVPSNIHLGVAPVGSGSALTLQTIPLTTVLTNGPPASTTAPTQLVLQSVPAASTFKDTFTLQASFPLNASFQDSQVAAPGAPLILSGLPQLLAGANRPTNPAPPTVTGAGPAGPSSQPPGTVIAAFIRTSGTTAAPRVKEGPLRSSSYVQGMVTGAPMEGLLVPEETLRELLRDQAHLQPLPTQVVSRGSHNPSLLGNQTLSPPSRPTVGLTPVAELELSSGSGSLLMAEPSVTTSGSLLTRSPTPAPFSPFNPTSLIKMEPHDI
Summary of the method: as §1

ELK4 = target: T9, ELK4 (Homo sapiens, UniProt P28324-2 1-405); conditions: protein: recombinant; tags: N-terminal GST; dsDNA, one strand shown
T9 sequence: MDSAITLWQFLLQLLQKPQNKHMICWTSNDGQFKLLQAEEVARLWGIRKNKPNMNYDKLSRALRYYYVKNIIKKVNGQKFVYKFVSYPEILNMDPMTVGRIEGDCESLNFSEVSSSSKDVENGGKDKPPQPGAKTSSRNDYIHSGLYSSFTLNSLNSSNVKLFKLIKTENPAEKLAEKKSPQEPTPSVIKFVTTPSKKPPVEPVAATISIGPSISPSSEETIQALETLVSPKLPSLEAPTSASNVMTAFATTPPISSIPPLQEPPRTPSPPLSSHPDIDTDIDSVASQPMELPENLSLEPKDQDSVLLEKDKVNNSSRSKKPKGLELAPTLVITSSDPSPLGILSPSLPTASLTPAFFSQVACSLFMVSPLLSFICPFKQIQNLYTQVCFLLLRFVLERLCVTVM
Summary of the method: as §1

ETV2 = target: T10, ETV2 (Homo sapiens, UniProt O00321 1-342); conditions: protein: recombinant; tags: N-terminal GST; dsDNA, one strand shown
T10 sequence: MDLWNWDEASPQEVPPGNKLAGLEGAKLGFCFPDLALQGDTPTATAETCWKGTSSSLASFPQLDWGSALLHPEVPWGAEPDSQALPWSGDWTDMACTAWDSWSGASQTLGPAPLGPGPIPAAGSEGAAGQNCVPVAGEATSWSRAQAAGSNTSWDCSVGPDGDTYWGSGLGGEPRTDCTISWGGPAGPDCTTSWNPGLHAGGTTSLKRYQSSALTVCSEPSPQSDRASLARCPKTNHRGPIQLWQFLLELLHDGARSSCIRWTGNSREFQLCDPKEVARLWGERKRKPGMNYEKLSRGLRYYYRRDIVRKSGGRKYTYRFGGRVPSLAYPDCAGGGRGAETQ
Summary of the method: as §1

ELF3 = target: T11, ELF3 (Homo sapiens, UniProt P78545 1-371); conditions: protein: recombinant; tags: N-terminal GST; dsDNA, one strand shown
T11 sequence: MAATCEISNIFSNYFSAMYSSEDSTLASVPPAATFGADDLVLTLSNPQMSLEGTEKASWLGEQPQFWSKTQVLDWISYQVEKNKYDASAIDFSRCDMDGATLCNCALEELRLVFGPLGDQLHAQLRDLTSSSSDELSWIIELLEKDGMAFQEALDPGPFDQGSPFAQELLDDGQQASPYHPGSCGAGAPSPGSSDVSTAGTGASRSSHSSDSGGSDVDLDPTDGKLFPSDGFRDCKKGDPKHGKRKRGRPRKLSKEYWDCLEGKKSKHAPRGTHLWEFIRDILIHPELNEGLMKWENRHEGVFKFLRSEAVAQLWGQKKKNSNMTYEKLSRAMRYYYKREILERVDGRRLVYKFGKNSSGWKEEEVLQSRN
Summary of the method: as §1

CRX = CRX (Homo sapiens, UniProt O43186 1-299); conditions: protein: recombinant; tags: N-terminal GST; dsDNA, one strand shown
Sequence of CRX (O43186 whole entry): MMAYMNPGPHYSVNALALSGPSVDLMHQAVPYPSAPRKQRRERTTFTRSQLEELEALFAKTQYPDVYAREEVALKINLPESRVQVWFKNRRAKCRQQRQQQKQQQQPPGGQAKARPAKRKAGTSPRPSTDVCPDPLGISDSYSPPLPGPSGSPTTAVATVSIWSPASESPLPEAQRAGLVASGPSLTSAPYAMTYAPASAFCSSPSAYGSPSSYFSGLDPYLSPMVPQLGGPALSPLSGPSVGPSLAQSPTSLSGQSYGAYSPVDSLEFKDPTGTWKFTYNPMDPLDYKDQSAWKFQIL
Summary of the method: as §1

ETV1 = ETV1 (Homo sapiens, UniProt P50549 1-477); conditions: protein: recombinant; tags: N-terminal GST; dsDNA, one strand shown
Sequence of ETV1 (P50549 whole entry): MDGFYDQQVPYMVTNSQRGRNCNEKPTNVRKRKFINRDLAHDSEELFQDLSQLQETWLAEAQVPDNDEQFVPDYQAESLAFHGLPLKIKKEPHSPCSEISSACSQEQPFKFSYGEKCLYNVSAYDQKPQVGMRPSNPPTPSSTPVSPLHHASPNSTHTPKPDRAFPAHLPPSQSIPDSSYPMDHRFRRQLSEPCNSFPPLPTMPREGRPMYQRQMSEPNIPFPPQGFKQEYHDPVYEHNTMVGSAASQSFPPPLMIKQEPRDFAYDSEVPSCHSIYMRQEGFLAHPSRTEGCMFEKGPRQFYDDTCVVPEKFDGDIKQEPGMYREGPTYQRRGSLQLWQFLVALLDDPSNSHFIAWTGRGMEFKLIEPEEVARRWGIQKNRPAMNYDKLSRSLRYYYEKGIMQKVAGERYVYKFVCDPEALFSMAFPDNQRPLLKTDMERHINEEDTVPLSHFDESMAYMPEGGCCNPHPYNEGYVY
Summary of the method: as §1

## GTAATA
FLI1
  binding signal: 1.12 fold enrichment (6-mer frequency, TF over GST control)
ELK1
  binding signal: 1.21 fold enrichment (6-mer frequency, TF over GST control)
GABPA
  binding signal: 1.09 fold enrichment (6-mer frequency, TF over GST control)
ERG
  binding signal: 1.15 fold enrichment (6-mer frequency, TF over GST control)
ELF1
  binding signal: 1.15 fold enrichment (6-mer frequency, TF over GST control)
EHF
  binding signal: 1.2 fold enrichment (6-mer frequency, TF over GST control)
SPI1
  binding signal: 1.11 fold enrichment (6-mer frequency, TF over GST control)
SPIB
  binding signal: 1.24 fold enrichment (6-mer frequency, TF over GST control)
ELK3
  binding signal: 1.01 fold enrichment (6-mer frequency, TF over GST control)
FEV
  binding signal: 1.11 fold enrichment (6-mer frequency, TF over GST control)
ETV5
  binding signal: 1.13 fold enrichment (6-mer frequency, TF over GST control)
HSF1
  binding signal: 1.24 fold enrichment (6-mer frequency, TF over GST control)
SPIC
  binding signal: 1.27 fold enrichment (6-mer frequency, TF over GST control)
ELF4
  binding signal: 1.16 fold enrichment (6-mer frequency, TF over GST control)
ELK4
  binding signal: 1.27 fold enrichment (6-mer frequency, TF over GST control)
ETV2
  binding signal: 1.09 fold enrichment (6-mer frequency, TF over GST control)
ELF3
  binding signal: 1.22 fold enrichment (6-mer frequency, TF over GST control)
CRX
  binding signal: 1.52 fold enrichment (6-mer frequency, TF over GST control)
ETV1
  binding signal: 1.13 fold enrichment (6-mer frequency, TF over GST control)
